SMILES strings stand for the structures.

For assay [1], the target named is Tumor necrosis factor receptor superfamily member 10B (Homo sapiens) (UniProt O14763). In words: viability loss of caspase-8 NB7 cells with TRAIL – with/without TRAIL, luminescence panel, confirmation (AID 651596). The following applies: NB7 neuroblastoma + caspase-8, TRAIL sensitization, NB7 Caspase-8, with TRAIL, mean of runs, at 10 µM, stronger effect = higher value.
Test in assay [2]: as above
The following applies: NB7 neuroblastoma + caspase-8, without TRAIL, NB7 Caspase-8, without TRAIL, mean of runs, at 10 µM.

Sequence of Tumor necrosis factor receptor superfamily member 10B (Homo sapiens) (O14763 whole entry, looked up): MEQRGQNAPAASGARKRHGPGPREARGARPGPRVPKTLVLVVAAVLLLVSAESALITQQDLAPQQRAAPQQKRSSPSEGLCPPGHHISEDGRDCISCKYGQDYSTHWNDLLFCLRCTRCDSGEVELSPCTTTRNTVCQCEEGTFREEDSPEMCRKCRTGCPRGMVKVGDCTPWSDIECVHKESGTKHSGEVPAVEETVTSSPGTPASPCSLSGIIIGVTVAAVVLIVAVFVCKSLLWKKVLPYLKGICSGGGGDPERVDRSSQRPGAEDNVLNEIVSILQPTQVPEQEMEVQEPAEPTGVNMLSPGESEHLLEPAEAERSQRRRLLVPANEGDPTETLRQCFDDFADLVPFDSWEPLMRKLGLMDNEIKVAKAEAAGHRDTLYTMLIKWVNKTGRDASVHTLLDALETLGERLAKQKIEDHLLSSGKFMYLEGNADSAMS

On to `CNC[C@H](CC1CCCCC1)NC[C@H](Cc1ccccc1)NCCC12CC3CC(CC(C3)C1)C2`, for which the activity in assay [1] was 98.5%; in assay [2], 99.4%.
The corresponding values for `CC(=O)c1ccc(N2CCN(c3ccc4cc(S(=O)(=O)N5CCC(C)CC5)ccc4n3)CC2)cc1` are 56.4% and 19.2%.
The matching figures for `COc1ccc(C(=O)/C=C/Nc2cc(C)ccn2)cc1`: 66.9% and 52.5%.
`Cc1ccc(C(=O)Nc2ccc(C)c(S(=O)(=O)N(C)C)c2)s1`: the activity in assay [1] was 52.5%; in assay [2], 66.5%.
The matching figures for `Nc1ncnc2c(C3OC(CO)C(O)C3O)c[nH]c12` (stereo unspecified): 95.2% and 98.7%.
The corresponding values for `CC(C)NC(=O)c1ccc2c3n(nc2c1)-c1ccccc1CO3` are 95.8% and 95.5%.
The matching figures for `Clc1ccc(OCc2nn3c(C4CCCCC4)nnc3s2)cc1`: 49.8% and 71.2%.
As for `COc1ccc(-c2cc3nc[nH]c(=O)c3s2)cc1`, the activity in assay [1] was found to be 61.5%; in assay [2] it was 58.2%.
The corresponding values for `CNc1nnc(-c2ccc(N(C)C)cc2)s1` are 73.4% and 61.2%.
With `CC(C)OC(=O)c1sc2nc(-c3ccccc3)ccc2c1N`, the values for the activity in assay [1] and in assay [2] were 58.5% and 60.3%, respectively.
The corresponding values for `CC(C)Oc1ccc(C(=O)NC2=NCCS2)cc1` are 57.7% and 61.8%.
The corresponding values for `Cc1ccc2nc(-c3ccccn3)[nH]c2c1` are 81% and 83.9%.
In the case of `COc1cc(SC)ccc1C(=O)NNC(=O)c1cc(C)oc1C`, the results for the activity in assay [1] and in assay [2] were 71.4% and 70.8%, respectively.
For `Cc1ccc2nc(-c3ccc(NC(=O)COC(=O)c4ccc([N+](=O)[O-])o4)cc3)sc2c1`, the activity amounted to 70.1% in assay [1] and 69.9% in assay [2].
The corresponding values for `Cc1ccc(NC(=O)c2ccc3c(c2)OCCO3)cc1` are 76% and 73.2%.
The corresponding values for `COc1cc2c(cc1OC)C(c1cc(Br)ccc1F)N(C(=O)CCl)CC2` (stereo unspecified) are 98.6% and 98.7%.
Consider `O=C(Nc1ccc2c(c1)OCCO2)Nc1ccc2c(c1)OCO2`, for which the activity in assay [1] came to 81.4%; in assay [2] it was 79.5%.
Take `Cc1ccccc1CS(=O)(=O)c1ncc(Cl)c(C(=O)Nc2ccc(F)cc2)n1`: the activity in assay [1] is 22.5%; in assay [2], 24.9%.
With `COc1ccc(C(C(=O)NC2CCCCC2)N(C(=O)CCl)c2ccccc2Cl)cc1` (stereo unspecified), the activity in assay [1] amounted to 98.8%; in assay [2], 97.2%.
The corresponding values for `COc1ccc2[nH]c3c(NCCC4=CCCCC4)ncnc3c2c1` are 35.8% and 44.1%.
In the case of `Cc1ccc(/C(N)=N/OC(=O)c2ccc(F)cc2)cc1`, the activity in assay [1] came out at 96.3%; in assay [2] it was 92.5%.
For `N/C(=N\OC(=O)c1cccc(Br)c1)c1ccc(Br)cc1`, the activity in assay [1] amounted to 78.1%; in assay [2], 90.1%.
Consider `COc1cccc(C(=O)/C=C2\Sc3ccccc3N2C)c1`, for which the activity in assay [1] turned out to be 56.7%; in assay [2], 29.4%.
On to `O=C(Nc1nc2ccccc2n1CCN1CCCCC1)C1CCCCC1`, for which the activity came to 56.6% in assay [1] and 54.1% in assay [2].
As for `C#Cc1ccc(NC(=O)C2(C)CCN2C(=O)C2(c3ccccc3)CCCC2)cc1` (stereo unspecified), the results for the activity in assay [1] and in assay [2] were 91.3% and 84.6%, respectively.
Consider `Cc1ccc(C2=NN(C(=O)CCl)C(c3cccs3)C2)o1` (stereo unspecified), for which the activity was 99.6% in assay [1] and 99.1% in assay [2].
The corresponding values for `CCc1ccc(C(=O)Nc2nnn(CC)n2)cc1` are 73.6% and 75.5%.
As for `Cc1ccc2nc(-c3ccc(NC(=O)CCN4C(=O)c5ccccc5C4=O)cc3)sc2c1`, the activity in assay [1] was 73.7%; in assay [2], 63.9%.
Consider `CN(C)c1cccc(C(=O)Nc2nc3ccccc3[nH]2)c1`, for which the results for the activity in assay [1] and in assay [2] were 90.2% and 78.5%, respectively.
Take `Cc1ccc2nc(NC(=S)NC(=O)c3cccs3)sc2c1`: the activity in assay [1] is 82.5%; in assay [2], 74.8%.
On to `Nc1c(C(=O)Nc2nc3ccccc3s2)sc2nc(-c3cccs3)ccc12`, for which the activity came out at 97.8% in assay [1] and 98.7% in assay [2].
With `CC(C)[C@@H](CO)NC(=O)c1ccc2c3n(nc2c1)-c1ccccc1CO3`, the activity was determined as 71.1% in assay [1] and 71.6% in assay [2].
Turning to `CN1/C(=C\C(=O)C[n+]2ccc(C(=O)c3ccccc3)cc2)C(C)(C)c2ccccc21`, the activity in assay [1] turned out to be 15.8%; in assay [2], 27.4%.
The matching figures for `COc1ccc(/C=C/c2cc(-c3ccc(C)cc3)o[n+]2C)cc1`: 81.8% and 90.6%.
On to `Brc1nc(-c2ccccc2)nc(-c2ccccc2)c1Br`, for which the activity in assay [1] is 98.9%; in assay [2] it was 99.2%.
The matching figures for `Cc1nc2cc(NC(=O)N3c4ccccc4CC3C)ccc2n1C` (stereo unspecified): 71.9% and 70.6%.
As to `CC(C)(C)c1ccc(/C=C/C(=O)NC2=NCCS2)cc1`, the activity in assay [1] worked out at 49.7%; in assay [2], 41.9%.
As to `N/C(=N\OC(=O)c1ccccc1Cl)c1cccnc1`, the activity in assay [1] worked out at 67.2%; in assay [2] it was 70.6%.
Turning to `Cc1ccc(S(=O)(=O)n2ccc3c(OCCOCCNCc4ccc(F)cc4)cccc32)cc1`, the activity in assay [1] is 15.8%; in assay [2], 26.4%.
As for `O=C(Cn1ncc(Cl)c(Cl)c1=O)NCC1CCCCC1`, the values for the activity in assay [1] and in assay [2] were 98.9% and 99.1%, respectively.
The matching figures for `CSc1ccc(C2NC(=O)c3ccccc3N2)cc1` (stereo unspecified): 31.3% and 45.8%.
The corresponding values for `O=C(Nc1ncc(Cc2ccccc2)s1)c1cccs1` are 74.1% and 75%.
As for `Cc1cccc(/C=N/Nc2nncc3ccccc23)c1`, the values for the activity in assay [1] and in assay [2] were 80.9% and 69.2%, respectively.
As for `Cc1ccc(C(C#N)=Cc2ccc3c(c2)OCO3)cc1`, the figures for the activity in assay [1] and in assay [2] were 68.5% and 65.2%, respectively.
As to `C/C(=N\NC(=O)c1ccccn1)c1ccc(Cl)cc1`, the activity turned out to be 44% in assay [1] and 46% in assay [2].
Take `CCOC(=O)c1sc2nc3c(SCC(=O)O)cc(C(=O)c4ccccc4O)cn3c(=O)c2c1C`: the activity turned out to be 49.1% in assay [1] and 42.5% in assay [2].
In the case of `Cc1ccc(C(=O)c2no[n+]([O-])c2C(=O)c2ccc(C)cc2)cc1`, the activity in assay [1] came to 98%; in assay [2], 92%.
For the compound `COC(=O)c1sc(NC(=S)NC(=O)c2ccccc2C)nc1C`, the activity stood at 58% in assay [1] and 61.3% in assay [2].

The values are drawn from PubChem BioAssay.
